{"source": "PubChem BioAssay (NCATS)", "note": "Inconclusive results are not listed. Where a call stands in place of a potency, no number is given. Activity calls are given as the source filed them. The call rests on the fitted dose curve; in most records, active means well fitted curve in the direction sought with a large enough effect; inconclusive means small, poorly fitted or top-dose-only effect, or another doubt; inactive means no such curve, though single readings can be large; an effect the other way counts as inactive or inconclusive. Square brackets hold non-standard residues; d marks the D form. Peptide text beside a SMILES is read from it. * marks the point of attachment. ξ: configuration not given here. Hexanoyl = CCCCCC(=O)*; ξL = CC(C)CC(N)C(=O)O"}
{"assay": "DH5-alpha competent E. coli microbial cell viability qHTS against the NCATS CANVASS Library (AID 1347377)", "conditions": "BacTiter-Glo ATP luminescence, overnight; series mostly up to 46.1 µM", "in_short": "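DH5-alpha E. coli suspension was exposed to an 11-point compound series overnight at 37 °C. Viable cells quantified by ATP luminescence (BacTiter-Glo) after 20 min at room temperature.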"}
{"smiles": "CN1CC[C@]23c4ccccc4N[C@H]1[C@]21CCN(C)[C@H]3Nc2ccccc21", "outcome": "inactive"}
{"smiles": "COc1c(O)cc(O)c2c(=O)cc(-c3ccccc3)oc12", "outcome": "inactive"}
{"smiles": "COC1C(C)OC(OCC23C[C@@H]4[C@H](C)CC[C@H]4C4(C=O)CC2C=C(C(C)C)C34C(=O)O)[C@@H](O)[C@H]1O", "note": "(stereo partly specified)", "outcome": "inactive"}
{"smiles": "CC[C@@H](C)[C@H]1NC(=O)C(CC(C)C)NC(=O)[C@@H](CC(C)C)NC(=O)[C@H](Cc2c[nH]c3ccccc23)NC(=O)CNC(=O)[C@@H](CC(N)=O)NC1=O", "note": "(stereo partly drawn) (cyclo(GW[dL][ξL][dI][dN]))", "outcome": "inactive"}
{"smiles": "Cc1cc(O)cc2c1C(=O)c1c(O)cc(O)cc1C2=O", "outcome": "inactive"}
{"smiles": "C=C(C)C(=O)O[C@H]1C[C@@]2(C)OC(=CC2=O)/C(C)=C\\[C@H]2OC(=O)C(=C)[C@H]12", "outcome": "inactive"}
{"smiles": "CC[C@@H]1C[C@@]2(CC)OC(=O)[C@@]3(CC)[C@H](CC)[C@@H]1[C@@H]23", "outcome": "inactive"}
{"smiles": "[C-]#[N+][C@@]12C(=O)[C@@H]3[C@@H](O[C@@]4(C(=O)N(C)c5cccc1c54)C3(C)C)C(=O)[C@@]2(C)C=C", "outcome": "inactive"}
{"smiles": "O=C1OC(CCO)c2cccc(O)c21", "note": "(stereo unspecified)", "outcome": "inactive"}
{"smiles": "C=C1C[C@]23C=CC(=O)[C@@](C)(CCCC(C)C(=O)N[C@@H](CO)C(=O)O)[C@@H]2C[C@@H]1CC3", "note": "(stereo partly specified)", "outcome": "inactive"}
{"smiles": "COc1cc2ccc(=O)oc2c(O)c1O[C@@H]1O[C@H](CO)[C@@H](O)[C@H](O)[C@H]1O", "outcome": "inactive"}
{"smiles": "C/C(=C\\[C@@H](C)CC/C=C/CC/C=C/C(=O)O)[C@@H](O)[C@H](C)C(=O)CCCC1CC(=O)NC(=O)C1", "outcome": "inactive"}
{"smiles": "CN1CC[C@@]23c4ccccc4N[C@@H]1[C@@]21CCN(C)[C@@H]3Nc2ccccc21", "outcome": "inactive"}
{"smiles": "C[C@@]12CCC[C@@](C)(C(=O)O)[C@H]1C[C@@H](O)[C@@]13C[C@@H](CC[C@@H]21)[C@](C)(O)C3", "outcome": "inactive"}
{"smiles": "C=C[C@@]1(C)CC[C@@H]([C@H](C)C(C)=O)O1", "outcome": "inactive"}
{"smiles": "C/C=C(/CO)C(=O)O[C@@H]1[C@H](O)[C@@H](C(=O)OC)O[C@@H]2C[C@H]3OC(n4cnc5c(N)ncnc54)[C@H](OC)[C@H]3O[C@@]12O", "note": "(stereo partly specified)", "outcome": "inactive"}
{"smiles": "C=C1[C@@]2(C)CC3C4(C)CCC(O)C(C)(C)C4CCC3(C)[C@]1(C(=O)OC)C(=O)C(C)(O)C2=O", "note": "(stereo partly specified)", "outcome": "inactive"}
{"smiles": "CC(C)=CCC[C@]1(C)[C@H]2CC(=O)[C@@]3(CO3)[C@@H]1C2", "outcome": "inactive"}
{"smiles": "CCCCCC(=O)N[C@@H](CC(C)C)C(=O)N[C@H](C=O)CCC(=O)O", "note": "(Hexanoyl-Leu-Glu-aldehyde)", "outcome": "inactive"}
{"assay": "qHTS for H2AX Agonists against the NCATS CANVASS Library (AID 1347378);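 further: phospho-H2AX S139 level in CHO-K1 lysates by TR-FRET emission ratio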; further: potency means the concentration at half of the fitted maximal effect", "conditions": "CHO-K1 H2AX phosphorylation, HTRF TR-FRET, 3 h; series mostly up to 76.9 µM", "in_short": "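CHO-K1, 1000 cells/well, o/n 37C; cpd several conc, 3 hr 37C, 0.76% DMSO; lyse 30 min RT; cryptate anti-pH2AX(S139) + d2 anti-H2AX, 24 hr RT; HTRF 665/620.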"}
{"smiles": "CC(=O)N[C@H](C)c1nc(/C=C/C=C/C(=O)CC2CC(=O)CC[C@]2(C)O)cs1", "note": "(stereo partly specified)", "Potency": "inactive"}
{"smiles": "CN1C(=O)C(=O)N2C(=C[C@]3(c4c[nH]c5ccccc45)c4ccccc4N[C@H]23)C1=O", "Potency": "inactive"}
{"smiles": "CN1CC[C@]23c4ccccc4N[C@H]1[C@]21CCN(C)[C@H]3Nc2ccccc21", "Potency": "inactive"}
{"smiles": "O=C1CC(c2ccc(O)cc2)Oc2ccccc21", "note": "(stereo unspecified)", "Potency": "inactive"}
{"smiles": "COc1c(O)cc(O)c2c(=O)cc(-c3ccccc3)oc12", "Potency": "inactive"}
{"smiles": "COC1C(C)OC(OCC23C[C@@H]4[C@H](C)CC[C@H]4C4(C=O)CC2C=C(C(C)C)C34C(=O)O)[C@@H](O)[C@H]1O", "note": "(stereo partly specified)", "Potency": "inactive"}
{"smiles": "CN1CC[C@@]2([C@@]34CCN(C)[C@@H]3Nc3ccccc34)c3ccccc3N[C@@H]12", "Potency": "inactive"}
{"smiles": "COc1ccc(-c2oc3cc(OC)cc(OC)c3c(=O)c2O)cc1", "Potency": "inactive"}
{"smiles": "CC[C@@H](C)[C@H]1NC(=O)C(CC(C)C)NC(=O)[C@@H](CC(C)C)NC(=O)[C@H](Cc2c[nH]c3ccccc23)NC(=O)CNC(=O)[C@@H](CC(N)=O)NC1=O", "note": "(stereo partly drawn) (cyclo(GW[dL][ξL][dI][dN]))", "Potency": "inactive"}
{"smiles": "Cc1cc(O)cc2c1C(=O)c1c(O)cc(O)cc1C2=O", "Potency": "inactive"}
{"smiles": "C=C(Cl)[C@](Cl)(CBr)CC[C@@H](Br)C(C)(C)Cl", "Potency": "4.86 µM (active)"}
{"smiles": "C=C[C@]1(C)CC[C@@H]([C@H](C)C(=O)CC=C(C)C)O1", "Potency": "inactive"}
{"smiles": "CC[C@@H]1C[C@@]2(CC)OC(=O)[C@@]3(CC)[C@H](CC)[C@@H]1[C@@H]23", "Potency": "inactive"}
{"smiles": "[C-]#[N+][C@@]12C(=O)[C@@H]3[C@@H](O[C@@]4(C(=O)N(C)c5cccc1c54)C3(C)C)C(=O)[C@@]2(C)C=C", "Potency": "inactive"}
{"smiles": "COC(=O)c1cccc2oc(-c3cccc4oc(-c5c(C)cccc5O)nc34)nc12", "Potency": "inactive"}
{"smiles": "CCC(C)=C1OC(=O)[C@H](C)[C@H](O)[C@H](Cc2cccnc2)NC(=O)C(NC(=O)c2ncccc2O)C(C)OC1=O", "note": "(stereo partly specified)", "Potency": "inactive"}
{"smiles": "C[C@@]12CCC[C@@](C)(C(=O)O)[C@H]1CC[C@@]13C[C@@H](CC[C@H]12)[C@](C)(O)C3", "Potency": "inactive"}
{"smiles": "O=C1OC(CCO)c2cccc(O)c21", "note": "(stereo unspecified)", "Potency": "inactive"}
{"smiles": "C=C1C[C@]23C=CC(=O)[C@@](C)(CCCC(C)C(=O)N[C@@H](CO)C(=O)O)[C@@H]2C[C@@H]1CC3", "note": "(stereo partly specified)", "Potency": "inactive"}
{"smiles": "COc1cc2ccc(=O)oc2c(O)c1O[C@@H]1O[C@H](CO)[C@@H](O)[C@H](O)[C@H]1O", "Potency": "inactive"}
{"smiles": "C/C(=C\\[C@@H](C)CC/C=C/CC/C=C/C(=O)O)[C@@H](O)[C@H](C)C(=O)CCCC1CC(=O)NC(=O)C1", "Potency": "inactive"}
{"smiles": "CO[C@@H](C[C@@H](C)[C@@H](O)/C=C/C=C/CNC(=O)C(C)(C)[C@H](O)\\C(C)=C/C=C\\C=C\\Cc1cnco1)[C@]1(O)[C@@H](C)C(=O)N(C)[C@@]12COC2=O", "Potency": "inactive"}
{"smiles": "O=C1CC(c2ccc(O)cc2)Oc2cc(O)cc(O)c21", "note": "(stereo unspecified)", "Potency": "inactive"}
{"smiles": "O=C1CC(c2ccc(O)cc2)Oc2cc(O)ccc21", "note": "(stereo unspecified)", "Potency": "inactive"}
{"smiles": "CN1CC[C@@]23c4ccccc4N[C@@H]1[C@@]21CCN(C)[C@@H]3Nc2ccccc21", "Potency": "inactive"}
{"smiles": "C[C@@]12CCC[C@@](C)(C(=O)O)[C@H]1C[C@@H](O)[C@@]13C[C@@H](CC[C@@H]21)[C@](C)(O)C3", "Potency": "inactive"}
{"smiles": "O=Cc1ccc2n1C[C@]1(OC2)O[C@H](CO)[C@@H](O)[C@@H]1O", "Potency": "inactive"}
{"smiles": "C=C[C@@]1(C)CC[C@@H]([C@H](C)C(C)=O)O1", "Potency": "inactive"}
{"smiles": "C/C=C(/CO)C(=O)O[C@@H]1[C@H](O)[C@@H](C(=O)OC)O[C@@H]2C[C@H]3OC(n4cnc5c(N)ncnc54)[C@H](OC)[C@H]3O[C@@]12O", "note": "(stereo partly specified)", "Potency": "inactive"}
{"smiles": "C/C=C/[C@H]1[C@H]2C(=O)c3c(O)c(C)c(O)c(C)c3[C@]1(C(=O)O)C(=O)C=C2C", "Potency": "inactive"}
{"smiles": "C[C@@]12C[C@@H](C[C@@H]3C(=O)O[C@@H](c4ccoc4)[C@H](OC(=O)c4ccccc4)[C@@H]31)OC2=O", "Potency": "inactive"}
{"smiles": "C=C1CCC2C(C)(C(=O)O)CCC(CC/C(C)=C/C(=O)NC(CCC(N)=O)C(=O)O)[C@@]2(C)C1", "note": "(stereo partly specified)", "Potency": "inactive"}
{"smiles": "C=C1[C@@]2(C)CC3C4(C)CCC(O)C(C)(C)C4CCC3(C)[C@]1(C(=O)OC)C(=O)C(C)(O)C2=O", "note": "(stereo partly specified)", "Potency": "inactive"}
{"smiles": "CC(C)=CCC[C@]1(C)[C@H]2CC(=O)[C@@]3(CO3)[C@@H]1C2", "Potency": "inactive"}
{"smiles": "CCCCCC(=O)N[C@@H](CC(C)C)C(=O)N[C@H](C=O)CCC(=O)O", "note": "(Hexanoyl-Leu-Glu-aldehyde)", "Potency": "inactive"}
{"smiles": "COc1ccc([C@@H]2c3cc4c(cc3C(=O)C(C)C2C)OCO4)cc1OC", "note": "(stereo partly specified)", "Potency": "inactive"}
{"smiles": "CC1(C)CC[C@]2(CO)CC[C@]3(C)C(=CCC4[C@@]5(C)CC[C@H](O)C(C)(C)C5CC[C@]43C)C2C1", "note": "(stereo partly specified)", "Potency": "inactive"}
